# Measurements as given in the supplement of paper PMC6992640.
# ± gives the standard deviation of the averaged measurements.
# Experiments:
# Test in all cases: cell viability (% of vehicle); higher = less cytotoxic
# Settings in all cases: 10 µM; 72 h
# HCI01 = tested on: HCI01 (cells of a triple-negative basal-like breast cancer xenograft)
# HCI03 = tested on: HCI03 (cells of an ER-positive luminal breast cancer xenograft)
# HCI09 = tested on: HCI09 (cells of a triple-negative luminal androgen receptor type breast cancer xenograft)
# HCI11 = tested on: HCI11 (cells of an ER-positive luminal breast cancer xenograft)
# HCI13 = tested on: HCI13 (cells of an ER-positive luminal breast cancer xenograft)
# HCI16 = tested on: HCI16 (cells of a triple-negative basal-like breast cancer xenograft)
# UCD52 = tested on: UCD52 (cells of a triple-negative basal-like breast cancer xenograft)
# WHIM2 = tested on: WHIM2 (cells of a triple-negative basal-like breast cancer xenograft)
# WHIM30 = tested on: WHIM30 (cells of a triple-negative basal-like breast cancer xenograft)
# 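Also: PDX cells carrying CMV promoter-driven luciferase, viability read as total photon flux per second by IVIS imaging following D-luciferin, vehicle control 0.1% DMSO.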
compound,measurement,setting,value
CCCc1nn(C)c2c(=O)nc(-c3cc(S(=O)(=O)N4CCN(C)CC4)ccc3OCC)[nH]c12 [Sildenafil],cell viability,HCI01,83.6 ± 6.4
same,cell viability,HCI03,101
same,cell viability,HCI09,82.8 ± 18
same,cell viability,HCI11,73.3
same,cell viability,HCI13,73.7 ± 3.3
same,cell viability,HCI16,103
same,cell viability,UCD52,82.8 ± 2.1
same,cell viability,WHIM2,92.4 ± 1
same,cell viability,WHIM30,105.82 ± 0.018
OCC1OC(Oc2ccc(O)cc2)C(O)C(O)C1O (stereo unspecified) [Arbutin],cell viability,HCI01,107 ± 28
same,cell viability,HCI03,127
same,cell viability,HCI09,100 ± 16
same,cell viability,HCI11,89.2
same,cell viability,HCI13,96.6 ± 4.9
same,cell viability,HCI16,131
same,cell viability,UCD52,103 ± 1.1
same,cell viability,WHIM2,81.9 ± 9
same,cell viability,WHIM30,84.3 ± 7.3
CCCC(=O)OCOC(=O)C1=C(C)NC(C)=C(C(=O)OC)C1c1cccc(Cl)c1Cl (stereo unspecified) [Clevidipine Butyrate],cell viability,HCI01,106.5 ± 0.58
same,cell viability,HCI03,126
same,cell viability,HCI09,104 ± 19
same,cell viability,HCI11,112
same,cell viability,HCI13,105 ± 6.6
same,cell viability,HCI16,88.1
same,cell viability,UCD52,92.2 ± 1.5
same,cell viability,WHIM2,100 ± 6.3
same,cell viability,WHIM30,91 ± 2.4
C=C1C(CO)C(O)CC1n1cnc2c(=O)nc(N)[nH]c21.O (stereo unspecified) [Entecavir Hydrate],cell viability,HCI01,110 ± 5.2
same,cell viability,HCI03,104
same,cell viability,HCI09,91.1 ± 4.7
same,cell viability,HCI11,99.5
same,cell viability,HCI13,82.7 ± 5.4
same,cell viability,HCI16,108
same,cell viability,UCD52,103 ± 13
same,cell viability,WHIM2,81.3 ± 11
same,cell viability,WHIM30,107 ± 9.8
COc1cc(Nc2ncc3c(n2)-c2ccc(Cl)cc2C(c2c(F)cccc2OC)=NC3)ccc1C(=O)O [MLN8237 (Alisertib)],cell viability,HCI01,80 ± 15
same,cell viability,HCI03,118
same,cell viability,HCI09,106 ± 32
same,cell viability,HCI11,100
same,cell viability,HCI13,94.9 ± 14
same,cell viability,HCI16,87.9
same,cell viability,UCD52,64.6 ± 12
same,cell viability,WHIM2,80.1 ± 8.5
same,cell viability,WHIM30,156 ± 12
CC(CCC(=O)O)C1CCC2C3C(O)CC4CC(O)CCC4(C)C3CCC12C (stereo unspecified) [Ursodiol],cell viability,HCI01,90.9 ± 70
same,cell viability,HCI03,150
same,cell viability,HCI09,100.8 ± 0.88
same,cell viability,HCI11,95.2
same,cell viability,HCI13,126 ± 9.4
same,cell viability,HCI16,124
same,cell viability,UCD52,89.82 ± 0.32
same,cell viability,WHIM2,111 ± 9.3
same,cell viability,WHIM30,155 ± 12
CC(=O)Nc1cccc(-n2c(=O)n(C3CC3)c(=O)c3c(Nc4ccc(I)cc4F)n(C)c(=O)c(C)c32)c1,cell viability,HCI01,103 ± 34
same,cell viability,HCI03,94
same,cell viability,HCI09,82.1 ± 34
same,cell viability,HCI11,98.3
same,cell viability,HCI13,110 ± 16
same,cell viability,HCI16,120
same,cell viability,UCD52,48 ± 14
same,cell viability,WHIM2,74.2 ± 8.9
same,cell viability,WHIM30,133 ± 24
Cl.NC(N)=NC(=O)c1nc(Cl)c(N)nc1N.O.O [Amiloride HCl dihydrate],cell viability,HCI01,99.2 ± 7.3
same,cell viability,HCI03,102
same,cell viability,HCI09,121 ± 1.5
same,cell viability,HCI11,89.4
same,cell viability,HCI13,102 ± 8.4
same,cell viability,HCI16,115
same,cell viability,UCD52,96.35 ± 0.8
same,cell viability,WHIM2,86 ± 16
same,cell viability,WHIM30,114 ± 8.2
Cl.O=C1c2cccc3c2C(CCC3)CN1C1CN2CCC1CC2 (stereo unspecified) [Palonosetron HCl],cell viability,HCI01,86 ± 15
same,cell viability,HCI03,87.8
same,cell viability,HCI09,118 ± 38
same,cell viability,HCI11,94.8
same,cell viability,HCI13,100 ± 12
same,cell viability,HCI16,111
same,cell viability,UCD52,76.3 ± 4.4
same,cell viability,WHIM2,82.6 ± 5.7
same,cell viability,WHIM30,104 ± 8.2
CNC(=O)[C@H](Cc1ccccc1)NC(=O)[C@H](CC(C)C)[C@H](CSc1cccs1)C(=O)NO [Batimastat (BB-94)],cell viability,HCI01,94.3 ± 12
same,cell viability,HCI03,88.2
same,cell viability,HCI09,78.2 ± 20
same,cell viability,HCI11,95.3
same,cell viability,HCI13,127 ± 3.9
same,cell viability,HCI16,67
same,cell viability,UCD52,127 ± 16
same,cell viability,WHIM2,72 ± 22
same,cell viability,WHIM30,175 ± 0.83
COc1cc2c(cc1O)CCC1C2CCC2(C)C(O)CCC12 (stereo unspecified) [2-Methoxyestradiol (2-MeOE2)],cell viability,HCI01,141 ± 8
same,cell viability,HCI03,110
same,cell viability,HCI09,94.8 ± 12
same,cell viability,HCI11,117
same,cell viability,HCI13,181 ± 10
same,cell viability,HCI16,121
same,cell viability,UCD52,95.1 ± 7.2
same,cell viability,WHIM2,114 ± 7
same,cell viability,WHIM30,150 ± 22
Cc1ccc(-n2nc(C(C)(C)C)cc2NC(=O)Nc2ccc(OCCN3CCOCC3)c3ccccc23)cc1 [BIRB 796 (Doramapimod)],cell viability,HCI01,138 ± 41
same,cell viability,HCI03,89.6
same,cell viability,HCI09,93.5 ± 19
same,cell viability,HCI11,71.1
same,cell viability,HCI13,48.5 ± 3.4
same,cell viability,HCI16,87.4
same,cell viability,UCD52,62.1 ± 7
same,cell viability,WHIM2,89.8 ± 8
same,cell viability,WHIM30,103 ± 18
CCCCN1CCCCC1C(=O)Nc1c(C)cccc1C.Cl (stereo unspecified) [Levobupivacaine HCl],cell viability,HCI01,109 ± 22
same,cell viability,HCI03,101
same,cell viability,HCI09,117 ± 29
same,cell viability,HCI11,106
same,cell viability,HCI13,121 ± 14
same,cell viability,HCI16,141
same,cell viability,UCD52,107 ± 4.1
same,cell viability,WHIM2,96.2 ± 3
same,cell viability,WHIM30,163 ± 5.2
CC(O)(P(=O)(O)O)P(=O)(O)O [Etidronate],cell viability,HCI01,94.3 ± 15
same,cell viability,HCI03,96.6
same,cell viability,HCI09,94.9 ± 14
same,cell viability,HCI11,85.2
same,cell viability,HCI13,107.1 ± 0.89
same,cell viability,HCI16,92.3
same,cell viability,UCD52,75 ± 5.3
same,cell viability,WHIM2,150 ± 2.7
same,cell viability,WHIM30,111 ± 11
CC(C)(C)c1nc(-c2cccc(NS(=O)(=O)c3c(F)cccc3F)c2F)c(-c2ccnc(N)n2)s1,cell viability,HCI01,118 ± 12
same,cell viability,HCI03,125
same,cell viability,HCI09,98.9 ± 1.2
same,cell viability,HCI11,119
same,cell viability,HCI13,187 ± 54
same,cell viability,HCI16,73.6
same,cell viability,UCD52,122 ± 12
same,cell viability,WHIM2,116 ± 4.4
same,cell viability,WHIM30,91.4 ± 15
O=c1oc2c(O)c(O)cc3c(=O)oc4c(O)c(O)cc1c4c23 [Ellagic acid],cell viability,HCI01,102 ± 15
same,cell viability,HCI03,144
same,cell viability,HCI09,100 ± 3
same,cell viability,HCI11,105
same,cell viability,HCI13,177 ± 43
same,cell viability,HCI16,125
same,cell viability,UCD52,103.5 ± 0.7
same,cell viability,WHIM2,118 ± 11
same,cell viability,WHIM30,115 ± 11
CN1CCc2nc(C(=O)NC3CC(C(=O)N(C)C)CCC3NC(=O)C(=O)Nc3ccc(Cl)cn3)sc2C1.Cc1ccc(S(=O)(=O)O)cc1.O (stereo unspecified) [Edoxaban tosylate monohydrate],cell viability,HCI01,102 ± 2.5
same,cell viability,HCI03,92.1
same,cell viability,HCI09,87.2 ± 11
same,cell viability,HCI11,91.2
same,cell viability,HCI13,109 ± 8.7
same,cell viability,HCI16,81.1
same,cell viability,UCD52,88.8 ± 16
same,cell viability,WHIM2,96.4 ± 8.8
same,cell viability,WHIM30,120 ± 4.4
C=CC(=O)N1CCCC(n2nc(-c3ccc(Oc4ccccc4)cc3)c3c(N)ncnc32)C1 (stereo unspecified),cell viability,HCI01,80.2 ± 24
same,cell viability,HCI03,69
same,cell viability,HCI09,56.2 ± 21
same,cell viability,HCI11,83.8
same,cell viability,HCI13,87.9 ± 8.6
same,cell viability,HCI16,55.6
same,cell viability,UCD52,76.7 ± 4.3
same,cell viability,WHIM2,70.4 ± 7.2
same,cell viability,WHIM30,103 ± 9.7
COc1c(N2CCNC(C)C2)c(F)cc2c(=O)c(C(=O)O)cn(C3CC3)c12 (stereo unspecified) [Gatifloxacin],cell viability,HCI01,99.3 ± 31
same,cell viability,HCI03,81.1
same,cell viability,HCI09,75 ± 10
same,cell viability,HCI11,124
same,cell viability,HCI13,82.6 ± 7.6
same,cell viability,HCI16,92.2
same,cell viability,UCD52,140 ± 6.7
same,cell viability,WHIM2,59.6 ± 23
same,cell viability,WHIM30,124 ± 24
